Data: the supplement of paper PMC3334620
The full ranking holds about 33,000 sequences; the median of “E-score (-0.5 to 0.5)” is about -0.035, and the highest 2% start at about 0.35. Only a selection was taken, and the highest values are over-represented in it overall.

Molecular target: T1, Pdr3 (UniProt P33200)
T1 sequence: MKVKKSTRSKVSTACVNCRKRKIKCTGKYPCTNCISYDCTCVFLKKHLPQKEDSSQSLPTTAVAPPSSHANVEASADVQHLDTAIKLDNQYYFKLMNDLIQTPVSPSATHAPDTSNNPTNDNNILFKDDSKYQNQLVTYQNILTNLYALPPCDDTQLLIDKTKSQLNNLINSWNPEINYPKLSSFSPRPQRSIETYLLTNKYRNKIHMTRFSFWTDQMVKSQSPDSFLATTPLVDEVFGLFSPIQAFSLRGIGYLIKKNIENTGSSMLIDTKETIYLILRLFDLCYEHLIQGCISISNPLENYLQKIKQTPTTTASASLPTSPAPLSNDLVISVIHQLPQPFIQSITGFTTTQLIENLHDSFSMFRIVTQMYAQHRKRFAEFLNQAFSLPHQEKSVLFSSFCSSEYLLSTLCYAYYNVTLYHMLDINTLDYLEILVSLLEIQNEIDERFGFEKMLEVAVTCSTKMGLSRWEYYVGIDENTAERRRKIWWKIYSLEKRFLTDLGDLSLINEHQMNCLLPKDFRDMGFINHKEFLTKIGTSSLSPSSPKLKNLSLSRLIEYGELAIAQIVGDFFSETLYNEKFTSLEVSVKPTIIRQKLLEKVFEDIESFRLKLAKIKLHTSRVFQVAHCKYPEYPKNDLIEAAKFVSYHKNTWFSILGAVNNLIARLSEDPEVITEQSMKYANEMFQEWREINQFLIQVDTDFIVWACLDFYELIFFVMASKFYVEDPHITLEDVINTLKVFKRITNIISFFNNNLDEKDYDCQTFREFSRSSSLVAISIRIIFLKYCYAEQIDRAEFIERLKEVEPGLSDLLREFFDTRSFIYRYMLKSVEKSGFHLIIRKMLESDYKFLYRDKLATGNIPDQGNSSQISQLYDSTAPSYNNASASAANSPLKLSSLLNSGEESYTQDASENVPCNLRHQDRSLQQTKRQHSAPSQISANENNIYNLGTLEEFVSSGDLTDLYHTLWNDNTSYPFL
Experiment: PBM E-score (8-mer binding enrichment) (E-score (-0.5 to 0.5)); higher = stronger / more preferred TF binding
Conditions: protein concentration: 200 nM; construct: GST-full length
Description: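 Universal 'all 10-mer' protein binding microarrays (Agilent AMADID 015681) probed with GST-tagged S. cerevisiae TFs (full-length or DBD) made by in vitro transcription/translation (PURExpress), about 100-200 nM. Bound TF was detected with fluorescent anti-GST. Each ungapped 8-mer (which stands for itself and its reverse complement) is scored by the PBM enrichment score (E-score), a modified Wilcoxon-Mann-Whitney statistic from -0.5 to +0.5, computed with the Universal PBM Analysis Suite. Scale: above 0.35 generally sequence-specific binding.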

| Sequence | PBM E-score |
| --- | --- |
| CATCCCGG | 0.431 |
| CGATTCCG | 0.466 |
| CATCCGAA | 0.282 |
| CTGAATGC | -0.0711 |
| TAAACCAA | -0.263 |
| GCTTCCTA | -0.205 |
| AATTCCTG | -0.021 |
| CGAGAGCG | 0.0432 |
| CTGCTCCC | -0.0396 |
| AGAGGAAA | 0.0754 |
| ATGTTCGC | -0.165 |
| ATGAGCTG | -0.0649 |
| ACGCCGCA | 0.181 |
| CGCCCTCC | 0.0638 |
| GTGCCGTA | 0.0678 |
| CCCGTCGA | 0.215 |
| CTCCGCGA | 0.258 |
| CCGGTTCA | 0.104 |
| CACCCGGG | 0.398 |
| AGTCCGCG | 0.364 |
| TACTCGGA | 0.336 |
| CGAGATAC | 0.128 |
| CCGGGGTC | 0.327 |
| ATATCCCC | 0.0317 |
| CAGACGGG | 0.103 |

| Sequence | PBM E-score |
| --- | --- |
| AGTTCCAG | -0.0101 |
| CAAAGAGC | -0.0254 |
| AAGTGGAA | -0.0995 |
| ATCGGTTC | 0.192 |
| ACATCCCC | 0.245 |
| AGTCCGGA | 0.422 |
| ACCCGGTC | 0.199 |
| ATGCGCTG | -0.0256 |
| TCGGAGAA | 0.225 |
| CGCGGGAA | 0.429 |
| ACGGAGTA | 0.297 |
| GAACCCCA | 0.211 |
| CACTTAGA | -0.119 |
| CGCGCGGC | 0.373 |
| AAATTCAT | -0.0189 |
| CATGGAAC | -0.0483 |
| CACCCGAG | 0.204 |
| ACTATCCC | 0.165 |
| CGTTCCGA | 0.455 |
| AACGGATT | 0.334 |
| GCCGGGCC | 0.12 |
| CCTGTAGC | -0.282 |
| CGTTTGCA | 0.0843 |
| CGGTGCCA | -0.115 |
| AGCGGAAG | 0.341 |

| Sequence | PBM E-score |
| --- | --- |
| GCCCCGGA | 0.41 |
| ATGGAAGG | -0.197 |
| GTGCAGTA | -0.0405 |
| ATCCCGCC | 0.322 |
| GAGTGATC | 0.0656 |
| AAGTTCCG | 0.445 |
| CGCAGAAG | -0.09 |
| GTCTACCA | -0.252 |
| TCGGGTAA | 0.0953 |
| CAGTCTCG | -0.203 |
| ACAGTTCC | 0.387 |
| CGCGGGCC | 0.379 |
| GACCTACC | 0.0277 |
| GGAGCACA | 0.0257 |
| GTCCCGTA | 0.159 |
| GCGGAACA | 0.474 |
| GCCACGTA | -0.208 |
| GATCTACC | 0.00285 |
| GGTTCTGA | -0.109 |
| ACGATCCA | -0.0267 |
| CACAGAAA | 0.0151 |
| AGTGCGGG | 0.185 |
| CAGCCGGC | 0.324 |
| CGCGGGGC | 0.304 |
| AATCATGT | -0.0895 |

| Sequence | PBM E-score |
| --- | --- |
| CATCCGCG | 0.359 |
| CGGGGAGA | 0.28 |
| AGAGAGTC | -0.249 |
| ATCAGTCA | 0.0413 |
| TCCCGGCA | 0.323 |
| TGCGGAAA | 0.357 |
| AGTGGTTG | -0.00222 |
| ACTACCGA | -0.0714 |
| GCCGGGAC | 0.316 |
| AGAGCTCG | 0.0679 |
| GAGATAAA | 0.122 |
| CGGAAGAA | 0.378 |
| AACCCGCA | 0.18 |
| AGGAGTGC | -0.0635 |
| CCTACTCG | 0.101 |
| ACGGTGCC | 0.0198 |
| CTCGGAAA | 0.372 |
| TCGACCGA | 0.0776 |
| GGACGGTA | 0.118 |
| ACGGGAAC | 0.33 |
| AACTGCGC | -0.146 |
| CGCGGAGA | 0.415 |
| CCGGGGCC | 0.367 |
| CCCATCCC | 0.133 |
| AAGCCTGT | 0.028 |

| Sequence | PBM E-score |
| --- | --- |
| CGACCATA | 0.0144 |
| CCATTCCC | 0.101 |
| CCCTTCCA | -0.00559 |
| AGCGGACT | -0.0134 |
| AATCCGAA | 0.0894 |
| CATTCCGG | 0.451 |
| CGCCCGGC | 0.293 |
| GTACGGTA | 0.0177 |
| GATGCGCA | 0.0246 |
| GTAAGAAC | -0.0573 |
| CGGAACCG | 0.482 |
| AAGATTCG | 0.108 |
| GGCGGAGA | 0.288 |
| ACCCCGGC | 0.153 |
| ACCATGGA | -0.151 |
| CTCCGTTC | 0.367 |
| CAGGAGCG | -0.12 |
| TCCCCGAA | 0.232 |
| AGGAATGA | -0.0139 |
| CGGTCCGA | 0.378 |
| ACTGACCG | -0.00211 |
| GCCGGCAC | 0.392 |
| ATATTCCG | 0.426 |
| CCCGCAGG | 0.142 |
| AGGCTAAA | -0.297 |

| Sequence | PBM E-score |
| --- | --- |
| GATGAAAC | 0.0428 |
| CTCGCCCA | -0.0292 |
| ATAAGCTC | 0.042 |
| AACTTCCA | 0.0852 |
| AGCCGGTC | -0.0317 |
| CGGGGTTA | 0.304 |
| CCGAAGCC | 0.245 |
| AGGAAGGA | -0.363 |
| CCCGGGAG | 0.397 |
| CATCCCCG | 0.354 |
| ATCCGGGA | 0.313 |
| AACGGAAG | 0.423 |
| GGATCGGA | 0.359 |
| CGATAGGC | -0.216 |
| AGCCCGGA | 0.355 |
| CGAGGTCC | 0.299 |
| AAGAGCAG | -0.0681 |
| CCCTGAAA | -0.0909 |
| ATGGACAC | 0.0372 |
| GAACTAGC | -0.00564 |
| GCGGCGGA | 0.404 |
| TCGTTCAA | -0.125 |
| GAGGAAAA | 0.0256 |
| CGGTCGAA | 0.0584 |
| GGCGGTAA | 0.326 |

| Sequence | PBM E-score |
| --- | --- |
| CGGGAACG | 0.285 |
| CTGGGAGC | -0.192 |
| ACGATCAG | -0.108 |
| ATGACGGA | 0.362 |
| AGAAAATA | 0.0181 |
| TACCGGTA | 0.103 |
| GAGACTCA | -0.204 |
| CATCCCGA | 0.352 |
| CTTGTCCC | 0.19 |
| ACTACGCA | -0.236 |
| AGGAAGCC | -0.0295 |
| CCGGAGAG | 0.363 |
| ACAGTTCT | 0.082 |
| ATCTCCTA | -0.245 |
| CCGATTCC | 0.395 |
| GCCCGGGC | 0.427 |
| AGAGATCG | -0.137 |
| CGGCGAAG | 0.154 |
| CAACCGGA | 0.379 |
| ATAGCTAC | -0.0621 |
| CGGGGAAC | 0.258 |
| CGTGCGCA | -0.111 |
| AGCCGCGA | 0.187 |
| CAGAAGGC | 0.0006 |
| ACCCCGGG | 0.376 |
